In the supplement of paper PMC12632987:
Changes are numbered by the printed parent chain.

B1: GBRAPL2_0_7223 (protein)
chain: MEKLKEEMLKLSIEEASKKAVETVKEMVESGKYSLEEIEEKIEAMAEVLGELLKKEKKEEAEEIAIKAADEIRKILEKKDPNLAAFAYSEIGAEIMEARE
B2: GBRAPL2_0_7224 (protein)
chain: MEEWIEKLKKLSIEEAAALVVEKIKELVESGKYSLEEIAEIVEKLARVLGEKLKEENKEEGLDLAAKAADEIRKILEKVDPNLAAFADSEIGSEIMEASS
B3: GBRAPL2_0_7225 (protein)
chain: B2 chain with W4E, I5L, A18K, L19Y, I24V, E40D, E77S, V79L, F86Y, S93A
B4: GBRAPL2_0_7226 (protein)
chain: MEETLEKIKKLSIKEAAEYVVEKVEELVKSGKYSLEEIEEIVSALADELGEKLKKENKEEGLDYAAEAADRIREILSKLDPNLAAFAYSEIGSEIMEAES
B5: GBRAPL2_0_7227 (protein)
chain: IEEKIKEMSKLSIEEAAKKAVELVKEMAESGKYSLEEIEEFVEAAAEVLGKKIKEEKKEEGLDIADEAARKIREILSKVDPRLAAYAASEIGAAIMEAIS
B6: GBRAPL2_0_7228 (protein)
chain: IEEEIEKISKLSIEEAAKAAVELVKEMAESGKYSLEEIEEFVEKAAEVLEKKIKEEKKEESLDIAAETADEVRKILEKIDPNLAAYAASEIGSGIMEAIS
B7: GBRAPL2_0_7229 (protein)
chain: IEEEIEEMKKLSIEEAAKRAVELVKEMAESGKYSLEEIAEFVEKAAEVLGEKLKEEKKEEGLDIAAEAADEIRKILSKIDPNLAAYAASEIGSEIMEVIS
B8: GBRAPL2_0_7230 (protein)
chain: IEERVEEMSKLSIEEAAAYAVEKVREMAESGEYSLEEIEEFVEKAAEVLGKKLKEEKKEEGLDIAAEAAREIREILSKVDPRLAALAESEIGAAIMEAEL
B9: GBRAPL2_0_7232 (protein)
chain: MEEKIEELKKLSVEEAAKYFVETVKEAVESGKYSLEEIAELIEKMAEVLGEKLKEVKKEEAIDIAAKAADEVRKILSKLDPNLAAYAASEIGAEIMEAWS
B10: GBRAPL2_0_7233 (protein)
chain: MEEIVEELKKLSVEEAAEYFVKKVKEMVESGKYSLEEIEELIEKLAEVLGEKLKKNKKEEDLDIAAEAADKVREILLKRDPNLAAFAASEIGAEIMEAWS
B11: GBRAPL2_0_7234 (protein)
chain: KEELLKELLSLSLEEAKKAIKELAEEVIKLIKEDPEKGIEKAIELAEVFAEYLIERKDEELAKVIDEAIDKIVKEVEKVDPNAAAEIASEIGSAIYEVES
B12: GBRAPL2_0_7236 (protein)
chain: MEELLKRLLSLSLEEAKKEIKELAEKAIKLIKKDPEKGIKYAEELAKVFAEYLEKTKNEELAEVIDEAIDKIVEEVAKVDPNAAAAIASEIGSALYEVES
B13: GBRAPL2_0_7237 (protein)
chain: MEELLEKLLSLSLEEAKKEIKKLADEVIELLRKDPEKGKEAAEELAEVFSEYLEKTKNEELEEVIDEAIDKIVEEMSKIDPREAAYIDSIFGSAIMEVEG
B14: GBRAPL2_0_7238 (protein)
chain: AEELLKKLLEASVEEAIAAIKEAAEKAVKEIEKDPEAGLKAAEELAEVFAEVIIERKNEEVIKAVEEAADRIVAAAAKVDPNAAAYIASIIGSALYEYES
B15: GBRAPL2_0_7239 (protein)
chain: MEELLKELLSLSLEEAKKKIKEKTEEAVKLIRKDPEKGLKYAEELVEVFAEVVVERKNEELEEVVDEATDRLVEEAAKIDPNEAAYLAAIRGSAIAEVEL
B16: GBRAPL2_0_7240 (protein)
chain: MEALKAELLALSLEEAIARIEALTDEAVALIRADPEAGLAAAEELVEVLAEVVVERKDERLEEAVEAATDRLAAVVAEVDPREAAYLRAIMGSAIAEVES

Target: GABARAPL2, P60520
Sequence (P60520 whole entry, the tested form may be a part): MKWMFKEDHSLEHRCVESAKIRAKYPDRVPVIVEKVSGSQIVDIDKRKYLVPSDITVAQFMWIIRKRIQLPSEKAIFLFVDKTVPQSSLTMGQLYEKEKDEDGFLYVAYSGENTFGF
Assay: median log2 fold change of GCK-ALFA target abundance (FLAG IP / Myc IP barcode read proportion) (log2 ratio); each designed protein is fused to an ALFA-tag nanobody in HEK293 cells to bring the named protein to FLAG-tagged glucokinase (GCK); Myc marks an untargeted standard; higher = target protein stabilised (more abundant)
Details: target protein: 3xFLAG-MCP-GCK-ALFA reporter; HEK293 landing pad (RPLP)
In short: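 Sequencing of reverse-transcribed, amplified circular RNA barcodes from anti-FLAG and anti-Myc immunoprecipitates provided the readout for an ALFA-nanobody-fused binder library recombined into HEK293 landing-pad cells. Those cells were induced with 2 μg mL^−1 doxycycline, transfected with a plasmid expressing a FLAG-tagged target and a Myc-tagged standard, and lysed after 48 h. Target abundance is the per-binder median log2 ratio of FLAG to Myc barcode read proportions. Only barcodes at a proportion of ≥10^−7 in both replicates and binders with ≥3 barcodes per replicate were kept, with a 10^−6 pseudocount added before the two replicates were pooled.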

Row | Binder | median log2 fold change
1 | B1 | 0.33
2 | B2 | 0.136
3 | B3 | -0.0692
4 | B4 | 0.24
5 | B5 | 0.213
6 | B6 | 0.048
7 | B7 | -0.0242
8 | B8 | 0.138
9 | B9 | 0.0832
10 | B10 | 0.0153
11 | B11 | 0.244
12 | B12 | 0.224
13 | B13 | -0.0207
14 | B14 | 0.0105
15 | B15 | 0.0745
16 | B16 | 0.0165
